Key:
Assay in all cases: SPOT peptide array binding signal intensity (averaged, normalized) (arbitrary units (background-subtracted, floor 0; scale differs between SH3 domains)); higher = stronger binding of the SH3 domain to the peptide
AgAbp1 = target: AgAbp1
Method: (§1)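 GST-tagged SH3 domains from S. cerevisiae (Sc), A. gossypii (Ag), C. albicans (Ca) and S. pombe (Sp) were incubated at 10 ug/ml overnight at 4 C on cellulose SPOT membranes carrying 292 synthetic 15-mer peptides mined from the S. cerevisiae proteome (cysteines replaced by serines). Binding was detected with anti-GST antibody, HRP secondary and chemiluminescence, quantified with Genespotter, and reported as normalized spot intensities averaged over biological replicates.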

AgBbc1 = target: AgBbc1
Method: as §1

AgBem1-D1 = target: AgBem1-D1
Method: as §1

AgBzz1-D1 = target: AgBzz1-D1
Method: as §1

AgBzz1-D2 = target: AgBzz1-D2
Method: as §1

AgCyk3 = target: AgCyk3
Method: as §1

AgFus1 = target: AgFus1
Method: as §1

AgHof1 = target: AgHof1
Method: as §1

AgHse1 = target: AgHse1
Method: as §1

AgLsb1 = target: AgLsb1
Method: as §1

AgLsb4 = target: AgLsb4
Method: as §1

AgMyo5 = target: AgMyo5
Method: as §1

AgNbp2 = target: AgNbp2
Method: as §1

AgRvs167 = target: AgRvs167
Method: as §1

AgSho1 = target: AgSho1
Method: as §1

AgSla1-D1-D2 = target: AgSla1-D1-D2
Method: as §1

AgSla1-D3 = target: AgSla1-D3
Method: as §1

CaAbp1-D1 = target: CaAbp1-D1
Method: as §1

CaAbp1-D2 = target: CaAbp1-D2
Method: as §1

CaBbc1 = target: CaBbc1
Method: as §1

CaBem1-D1 = target: CaBem1-D1
Method: as §1

CaBzz1-D1 = target: CaBzz1-D1
Method: as §1

CaBzz1-D2 = target: CaBzz1-D2
Method: as §1

CaCyk3 = target: CaCyk3
Method: as §1

CaFus1 = target: CaFus1
Method: as §1

CaHof1 = target: CaHof1
Method: as §1

CaHse1 = target: CaHse1
Method: as §1

CaLsb1 = target: CaLsb1
Method: as §1

CaLsb4 = target: CaLsb4
Method: as §1

CaMyo5 = target: CaMyo5
Method: as §1

CaNbp2 = target: CaNbp2
Method: as §1

CaRvs167 = target: CaRvs167
Method: as §1

CaRvs167-3 = target: CaRvs167-3
Method: as §1

CaSho1 = target: CaSho1
Method: as §1

CaSla1-D1-D2 = target: CaSla1-D1-D2
Method: as §1

CaSla1-D3 = target: CaSla1-D3
Method: as §1

ScAbp1 = target: ScAbp1
Method: as §1

ScBbc1 = target: ScBbc1
Method: as §1

ScBem1-D1 = target: ScBem1-D1
Method: as §1

ScBzz1-D1 = target: ScBzz1-D1
Method: as §1

ScBzz1-D2 = target: ScBzz1-D2
Method: as §1

ScCyk3 = target: ScCyk3
Method: as §1

ScFus1 = target: ScFus1
Method: as §1

ScHof1 = target: ScHof1
Method: as §1

ScHse1 = target: ScHse1
Method: as §1

ScLsb1 = target: ScLsb1
Method: as §1

ScLsb2 = target: ScLsb2
Method: as §1

ScLsb3 = target: ScLsb3
Method: as §1

ScLsb4 = target: ScLsb4
Method: as §1

ScMyo3 = target: ScMyo3
Method: as §1

ScMyo5 = target: ScMyo5
Method: as §1

ScNbp2 = target: ScNbp2
Method: as §1

ScPex13 = target: ScPex13
Method: as §1

ScRvs167 = target: ScRvs167
Method: as §1

ScSho1 = target: ScSho1
Method: as §1

ScSla1-D1-D2 = target: ScSla1-D1-D2
Method: as §1

ScSla1-D3 = target: ScSla1-D3
Method: as §1

SpAbp1-D1 = target: SpAbp1-D1
Method: as §1

SpBbc1 = target: SpBbc1
Method: as §1

SpBzz1-D1 = target: SpBzz1-D1
Method: as §1

SpBzz1-D2 = target: SpBzz1-D2
Method: as §1

SpCyk3 = target: SpCyk3
Method: as §1

SpHof1 = target: SpHof1
Method: as §1

SpHof1-2 = target: SpHof1-2
Method: as §1

SpHof1-3 = target: SpHof1-3
Method: as §1

SpHse1 = target: SpHse1
Method: as §1

SpLsb1 = target: SpLsb1
Method: as §1

SpLsb4 = target: SpLsb4
Method: as §1

SpMyo1 = target: SpMyo1
Method: as §1

SpNbp2 = target: SpNbp2
Method: as §1

SpPex13 = target: SpPex13
Method: as §1

SpRvs167 = target: SpRvs167
Method: as §1

SpSla1-D1-D2 = target: SpSla1-D1-D2
Method: as §1

SpSla1-D3 = target: SpSla1-D3
Method: as §1

## YRRKSIPFAPHQITA
AgAbp1
  SPOT peptide array binding signal intensity: 34
AgBbc1
  SPOT peptide array binding signal intensity: 11.5
AgBem1-D1
  SPOT peptide array binding signal intensity: 21.5
AgBzz1-D1
  SPOT peptide array binding signal intensity: 99.5
AgBzz1-D2
  SPOT peptide array binding signal intensity: 34
AgCyk3
  SPOT peptide array binding signal intensity: 1
AgFus1
  SPOT peptide array binding signal intensity: 131
AgHof1
  SPOT peptide array binding signal intensity: 5.5
AgHse1
  SPOT peptide array binding signal intensity: 162
AgLsb1
  SPOT peptide array binding signal intensity: 25.8
AgLsb4
  SPOT peptide array binding signal intensity: 24
AgMyo5
  SPOT peptide array binding signal intensity: ≤ 0
AgNbp2
  SPOT peptide array binding signal intensity: 62.5
AgRvs167
  SPOT peptide array binding signal intensity: 3.67
AgSho1
  SPOT peptide array binding signal intensity: 16.5
AgSla1-D1-D2
  SPOT peptide array binding signal intensity: 39
AgSla1-D3
  SPOT peptide array binding signal intensity: 2.5
CaAbp1-D1
  SPOT peptide array binding signal intensity: 187
CaAbp1-D2
  SPOT peptide array binding signal intensity: 116
CaBbc1
  SPOT peptide array binding signal intensity: 41.5
CaBem1-D1
  SPOT peptide array binding signal intensity: 24
CaBzz1-D1
  SPOT peptide array binding signal intensity: 182
CaBzz1-D2
  SPOT peptide array binding signal intensity: 148
CaCyk3
  SPOT peptide array binding signal intensity: 6
CaFus1
  SPOT peptide array binding signal intensity: 159
CaHof1
  SPOT peptide array binding signal intensity: 2
CaHse1
  SPOT peptide array binding signal intensity: 16.8
CaLsb1
  SPOT peptide array binding signal intensity: 3
CaLsb4
  SPOT peptide array binding signal intensity: 13
CaMyo5
  SPOT peptide array binding signal intensity: 0.5
CaNbp2
  SPOT peptide array binding signal intensity: 161
CaRvs167
  SPOT peptide array binding signal intensity: 15.7
CaRvs167-3
  SPOT peptide array binding signal intensity: 18.5
CaSho1
  SPOT peptide array binding signal intensity: 70
CaSla1-D1-D2
  SPOT peptide array binding signal intensity: 118
CaSla1-D3
  SPOT peptide array binding signal intensity: 2.5
ScAbp1
  SPOT peptide array binding signal intensity: 53
ScBbc1
  SPOT peptide array binding signal intensity: 9.25
ScBem1-D1
  SPOT peptide array binding signal intensity: 29.5
ScBzz1-D1
  SPOT peptide array binding signal intensity: 66
ScBzz1-D2
  SPOT peptide array binding signal intensity: 90
ScCyk3
  SPOT peptide array binding signal intensity: 10
ScFus1
  SPOT peptide array binding signal intensity: 89
ScHof1
  SPOT peptide array binding signal intensity: 3.5
ScHse1
  SPOT peptide array binding signal intensity: 380
ScLsb1
  SPOT peptide array binding signal intensity: 0.25
ScLsb2
  SPOT peptide array binding signal intensity: 25
ScLsb3
  SPOT peptide array binding signal intensity: 20
ScLsb4
  SPOT peptide array binding signal intensity: 6
ScMyo3
  SPOT peptide array binding signal intensity: 0.5
ScMyo5
  SPOT peptide array binding signal intensity: 6
ScNbp2
  SPOT peptide array binding signal intensity: 160
ScPex13
  SPOT peptide array binding signal intensity: 185
ScRvs167
  SPOT peptide array binding signal intensity: 33.3
ScSho1
  SPOT peptide array binding signal intensity: 145
ScSla1-D1-D2
  SPOT peptide array binding signal intensity: 166
ScSla1-D3
  SPOT peptide array binding signal intensity: 4.25
SpAbp1-D1
  SPOT peptide array binding signal intensity: 99
SpBbc1
  SPOT peptide array binding signal intensity: 2
SpBzz1-D1
  SPOT peptide array binding signal intensity: 189

## KLSRGRYGLPLSSRP
CaNbp2
  SPOT peptide array binding signal intensity: 110
CaRvs167
  SPOT peptide array binding signal intensity: 6.5
CaRvs167-3
  SPOT peptide array binding signal intensity: 13.5
CaSho1
  SPOT peptide array binding signal intensity: 59.5
CaSla1-D1-D2
  SPOT peptide array binding signal intensity: ≤ 0
CaSla1-D3
  SPOT peptide array binding signal intensity: 0.25
ScAbp1
  SPOT peptide array binding signal intensity: 24
ScBbc1
  SPOT peptide array binding signal intensity: 8.5
ScBem1-D1
  SPOT peptide array binding signal intensity: 14
ScBzz1-D1
  SPOT peptide array binding signal intensity: 21
ScBzz1-D2
  SPOT peptide array binding signal intensity: 20
ScCyk3
  SPOT peptide array binding signal intensity: 59
ScFus1
  SPOT peptide array binding signal intensity: 102
ScHof1
  SPOT peptide array binding signal intensity: ≤ 0
ScHse1
  SPOT peptide array binding signal intensity: 754
ScLsb1
  SPOT peptide array binding signal intensity: 89
ScLsb2
  SPOT peptide array binding signal intensity: 7
ScLsb3
  SPOT peptide array binding signal intensity: 16
ScLsb4
  SPOT peptide array binding signal intensity: 15
ScMyo3
  SPOT peptide array binding signal intensity: 6
ScMyo5
  SPOT peptide array binding signal intensity: 8.5
ScNbp2
  SPOT peptide array binding signal intensity: 86.5
ScPex13
  SPOT peptide array binding signal intensity: 7.25
ScRvs167
  SPOT peptide array binding signal intensity: 12.8
ScSho1
  SPOT peptide array binding signal intensity: 112
ScSla1-D1-D2
  SPOT peptide array binding signal intensity: 91.5
ScSla1-D3
  SPOT peptide array binding signal intensity: 2
SpAbp1-D1
  SPOT peptide array binding signal intensity: 146
SpBbc1
  SPOT peptide array binding signal intensity: 2
SpBzz1-D1
  SPOT peptide array binding signal intensity: 163
SpBzz1-D2
  SPOT peptide array binding signal intensity: ≤ 0
SpCyk3
  SPOT peptide array binding signal intensity: 6.5
SpHof1
  SPOT peptide array binding signal intensity: 88.8
SpHof1-2
  SPOT peptide array binding signal intensity: 10.5
SpHof1-3
  SPOT peptide array binding signal intensity: 326
SpHse1
  SPOT peptide array binding signal intensity: 150
SpLsb1
  SPOT peptide array binding signal intensity: 110
SpLsb4
  SPOT peptide array binding signal intensity: 48.5
SpMyo1
  SPOT peptide array binding signal intensity: 2
SpNbp2
  SPOT peptide array binding signal intensity: 38
SpPex13
  SPOT peptide array binding signal intensity: 1
SpRvs167
  SPOT peptide array binding signal intensity: 4.33
SpSla1-D1-D2
  SPOT peptide array binding signal intensity: ≤ 0
SpSla1-D3
  SPOT peptide array binding signal intensity: ≤ 0
